# Assay results published in PubChem BioAssay (NCATS).
# Values joined by “and” are separate entries in the source; they are usually repeats but may differ in a detail not shown here. Equal values may be shown once. Results filed as inconclusive are left out. Values without a mark were called inactive. Active and inactive are the calls of the source. Calls follow the shape of the dose curve; as a rule, active = well fitted inhibition curve with a large enough effect; inconclusive = small, poorly fitted or top-dose-only effect; inactive = flat fitted curve, though single readings scatter. Where a SMILES comes first, the peptide text is derived from it. Bridges are numbered along the chain shown (N, C = ends).
# Tests used:
# HaCat [1] = assay: Cytotoxic Profiling of Annotated Libraries Using Quantitative High-Throughput Screening (AID 1296008); conditions: Five cell lines viability, CellTiter-Glo ATP luminescence, 48-72 h; max response: hits give low values; also: potency is read from the fitted curve at half-maximal effect; as to max response: % is scaled to controls: 0 for no effect and ±100 for the full control effect
# Outline: (§1)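 Cytotoxicity was measured as CellTiter-Glo ATP luminescence, read after 10 min at room temperature. Compound treatment of the cells lasted 48 or 72 hr at 37 degrees Celsius in a qHTS format.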
# NIH3T3 = assay: as above; conditions: Five cell lines viability, CellTiter-Glo ATP luminescence, 48-72 h; max response: hits give low values
# Outline: as §1
# HACAT [2] = assay: qHTS assay to identify novel small-molecules to repurpose for Merkel cell carcinoma treatment (AID 1296009); conditions: MCC and control cell lines, CellTiter-Glo viability, 72 h; at 44.8 µM (top of the series) unless noted
# Outline: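 72 hr, 37 degree celsius; NPC 8-pt / MIPE 11-pt dose response; compound pinned in DMSO; CellTiter-Glo, 10 min RT, luminescence; normalized to no-cell and DMSO controls.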
# KB-3-1 = assay: Cytotoxic Profiling of Annotated Libraries Using Quantitative High-Throughput Screening (AID 1296008); conditions: Five cell lines viability, CellTiter-Glo ATP luminescence, 48-72 h; max response: hits give low values; also: potency is read from the fitted curve at half-maximal effect; as to max response: % is scaled to controls: 0 for no effect and ±100 for the full control effect
# Outline: as §1
# Also: nearly all actives have a fitted effect of over 60% in size.
compound,measurement,setting,value
C#CCNCc1cc2cc(OCc3ccccc3)ccc2[nH]1,max response,HaCat [1],-12.3%
same,max response,NIH3T3,-24.7%
O=C(N[C@@H]1CCCc2c1cnn2-c1ccc(F)cc1F)c1ccccn1,max response,HaCat [1],-21.6%
same,max response,NIH3T3,3.41%
CC(C)(O)C(=O)N1CCN(c2ccc(C(F)(F)F)c(C3=C(c4c[nH]c5ccccc45)C(=O)NC3=O)c2)CC1,outcome,HaCat [1],inactive
same,max response,NIH3T3,-9.17%
same,outcome,HACAT [2],inactive
CCC(C)C(C(=O)OCC[N+](C)(CC)CC)c1ccccc1 (stereo unspecified),max response,KB-3-1,-5.4%
Nc1nc2c(c(N3CC[C@@H](N)C3)n1)CCCc1ccccc1-2,outcome,HaCat [1],inactive
same,max response,NIH3T3,-2.56%
same,outcome,HACAT [2],inactive
O=C(NCCN1CCN(c2cccc3ccc(O)cc23)CC1)c1ccc(F)cc1,max response,HaCat [1],-4.85%
same,max response,NIH3T3,3.66%
C1CNCCN1,max response,KB-3-1,-7.97%
O=C(Nc1cc(C(F)(F)F)cc(C(F)(F)F)c1)c1cnc(Cl)nc1C(F)(F)F,outcome,HaCat [1],inactive
same,max response,NIH3T3,-1.85%
same,outcome,HACAT [2],inactive
Cc1ccc(-c2ncccn2)c(C(=O)N2C[C@H](COc3ccc(F)cn3)CC[C@H]2C)c1,max response,KB-3-1,1.72%
CC(C(=O)O)c1ccc(C2CCCCC2)c2ccccc12 (stereo unspecified),max response,KB-3-1,-20.6%
C/C=C/C=C/c1cc2c(C=O)c(O)c(CC=C(C)C)cc2o1,outcome,HaCat [1],inactive
same,max response,NIH3T3,1.86%
same,outcome,HACAT [2],inactive
C#CCOc1ccc2c(c1)c(-c1ccc(C(C)C)cc1)nc(=O)n2C(C)C,outcome,HaCat [1],inactive
same,max response,NIH3T3,-1.76%
same,outcome,HACAT [2],inactive
O=C(Nc1ccc2[nH]c(=O)oc2c1)C(=O)N1CCC(Cc2ccc(F)cc2)CC1,max response,HaCat [1],4.96%
same,max response,NIH3T3,-23.6%
COc1cc(CCc2ccc(OCC=C(C)C)cc2)cc(OC)c1OC,outcome,HaCat [1],inactive
same,max response,NIH3T3,-1.52%
same,outcome,HACAT [2],inactive
COc1cc2ncc(-c3ccccc3)nc2cc1OC,outcome,HaCat [1],inactive
same,outcome,NIH3T3,inactive
same,outcome,HACAT [2],inactive
COc1ccccc1N1CCN(CC[C@@](C)(C(=O)C2CCCCC2)c2ccccc2)CC1,max response,HaCat [1],-16.7%
same,max response,NIH3T3,-6.96%
C/C=C\NC(=O)C1NC(=O)C(CC(N)=O)NC(=O)C(NC(=O)C(=O)C(C)CC)Cc2ccc(O)c(c2)-c2cccc3c2NC(=O)C3(O)C1O (stereo unspecified),outcome,HaCat [1],inactive
same,max response,NIH3T3,-19%
same,outcome,HACAT [2],inactive [at 17.4 µM]
COc1cc([C@@H]2c3cc4c(cc3C(O[C@@H]3O[C@@H]5COC(c6cccs6)O[C@H]5[C@H](O)[C@H]3O)C3COC(=O)[C@@H]32)OCO4)cc(OC)c1O (stereo partly specified),Potency,KB-3-1,3.66 µM (active)
Cc1cc(C)nc(SCC(=O)Nc2ncc(Cc3cccc4ccccc34)s2)n1,outcome,HaCat [1],inactive
same,max response,NIH3T3,-0.172%
same,outcome,HACAT [2],inactive
CCCCCCCCCCCCCCCCCC(=O)OCCO,max response,KB-3-1,-9.35%
CCOC(=O)N1CCC(CN(Cc2ccc(Cl)cc2)Cc2ccc([N+](=O)[O-])s2)C1 (stereo unspecified),max response,HaCat [1],-2.73%
same,max response,NIH3T3,-3.24%
O=C(Nc1ccccc1)N1CCN(c2nc(-c3ccccc3)ns2)CC1,outcome,HaCat [1],inactive
same,max response,NIH3T3,-11.1%
same,outcome,HACAT [2],inactive
COc1cc(/C=C/C(=O)NCCn2c(C(F)(F)F)cc3ccccc32)cc(OC)c1OC,max response,HaCat [1],-29.1%
same,max response,NIH3T3,-23.8%
CC(=O)OC1CC(O)(C(C)C)C2C(OC(=O)c3ccc(O)cc3)C=C(C)C(=O)CC12C (stereo unspecified),outcome,HaCat [1],inactive
same,max response,NIH3T3,0.784%
same,outcome,HACAT [2],inactive [at 17.4 µM]
N#Cc1ccc(-c2ccc(S(=O)(=O)Nc3cccc(N)n3)cc2)cc1,outcome,HaCat [1],inactive
same,max response,NIH3T3,-2.42%
same,outcome,HACAT [2],inactive
COC1C(O)C(OC2CCC3(C)C(CCC45CCC6C7(COC(=O)C7)OC4(O)C6(C)CCC35)C2)OC(C)C1OC1OC(CO)C(OC2OC(CO)C(O)C(O)C2O)C(O)C1O (stereo unspecified),outcome,HaCat [1],inactive
same,max response,NIH3T3,1.1%
same,outcome,HACAT [2],inactive [at 9.27 µM]
O=C1Cc2c([nH]c3ccc(Br)cc23)-c2ncccc2N1,max response,HaCat [1],2.65%
same,outcome,NIH3T3,inactive
CC(=O)OCC(=O)[C@@]1(O)[C@H](C)C[C@H]2[C@@H]3C[C@H](F)C4=CC(=O)C=C[C@]4(C)[C@H]3[C@@H](O)C[C@@]21C,max response,KB-3-1,23.1%
COc1ccc(C2=NC(c3ccc(Cl)cc3)C(c3ccc(Cl)cc3)N2C(=O)N2CCNC(=O)C2)c(OC(C)C)c1 (stereo unspecified),outcome,HaCat [1],inactive
same,outcome,HACAT [2],inactive
COC(=O)c1ccc2c(c1)nc(NC(=O)c1ccccc1)n2CCCc1ccccc1,outcome,HaCat [1],inactive
same,max response,NIH3T3,1.52%
same,outcome,HACAT [2],inactive
CC(C)(C)[C@H](NC(=O)c1ccc(N)c(Cl)c1)C(=O)N1CCC[C@H]1C(=O)N[C@H](C#N)CC(=O)O,max response,KB-3-1,5.39%
Oc1cccc(-c2c3nc(c(-c4cccc(O)c4)c4ccc([nH]4)c(-c4cccc(O)c4)c4nc(c(-c5cccc(O)c5)c5ccc2[nH]5)CC4)C=C3)c1,Potency,KB-3-1,16.4 µM (active)
O=S(=O)(c1ccc(Cl)cc1)N1CCN(c2ccnc3cc(Cl)ccc23)CC1,outcome,HaCat [1],inactive
same,max response,NIH3T3,3.17%
same,outcome,HACAT [2],inactive
CC[C@H](C(=O)Nc1ccccc1N1CCCC1)c1ccccc1,max response,HaCat [1],-11.1%
same,max response,NIH3T3,-0.387%
CC(=O)OC1CCC2(C)C(CCC3(C)C2CC=C2C4C(C)C(C)CCC4(C)CCC23C)C1(C)C(=O)O (stereo unspecified),max response,HaCat [1],3.45%
same,max response,NIH3T3,-0.103%
C=C1CC[C@@H]2[C@](C)(CO)[C@H](O)CC[C@@]2(C)[C@@H]1/C=C/C1=CCOC1=O,outcome,HaCat [1],inactive
same,max response,NIH3T3,-1.38%
same,outcome,HACAT [2],inactive
CN=C(NC)NCc1ccccc1,max response,KB-3-1,-10.8%
CC(=O)OC[C@]12[C@H](OC(C)=O)C(=O)[C@@H]3[C@@H](O)[C@@]14O[C@@]3(C)COC(=O)c1cccnc1[C@@H](C)[C@H](C)C(=O)O[C@@H]([C@H](O)[C@@H]2OC(C)=O)[C@]4(C)O,outcome,HaCat [1],inactive
same,max response,NIH3T3,-17.4%
same,outcome,HACAT [2],inactive [at 17.4 µM]
Cc1cc(-n2c(=O)[nH]c(=O)n(C)c2=O)ccc1Oc1ccc(S(=O)(=O)C(F)(F)F)cc1,max response,KB-3-1,28.3%
NCCCC[C@H](NC(=O)[C@@H]1CCCN1C(=O)[C@@H]1CSSC[C@H](NC(=O)CNC(=O)CNC(=O)CN)C(=O)N[C@@H](Cc2ccc(O)cc2)C(=O)N[C@@H](Cc2ccccc2)C(=O)N[C@@H](CCC(N)=O)C(=O)N[C@@H](CC(N)=O)C(=O)N1)C(=O)NCC(N)=O (H-GGGCYFQNCPKG-NH2; disulfide 4-9),max response,KB-3-1,-6.41%
Cc1ccc(-c2c(C(=O)CCl)n(CCCO)c3ncnc(N)c23)cc1,max response,KB-3-1,-3.1%
O=P(O)(O)C(O)(Cc1cnc2ccccn12)P(=O)(O)O,max response,KB-3-1,-1.58%
CCC(=O)OCC(=O)[C@@]1(OC(=O)CC)[C@H](C)C[C@H]2[C@@H]3CCC4=CC(=O)C=C[C@]4(C)[C@@]3(F)[C@@H](O)C[C@@]21C,max response,KB-3-1,-9.03%
CO[C@@H]1[C@@H](O[C@@H]2O[C@H](C)[C@@H](O[C@H]3C[C@@](C)(O)[C@@H](OC(=O)CC(C)C)[C@H](C)O3)[C@H](N(C)C)[C@H]2O)[C@@H](CC=O)C[C@@H](C)[C@@H](O)/C=C/C=C/C[C@@H](C)OC(=O)C[C@H]1O,max response,KB-3-1,-0.235%
CCCCC(=O)O,max response,KB-3-1,-12.9% and -9.7%
O=C(OCCO)c1ccccc1O,max response,KB-3-1,-5.64%
OC(CN1CCCCC1)c1cc(-c2ccccc2)on1 (stereo unspecified),max response,KB-3-1,-12.7%
CC(=O)O[C@H]1CC[C@@]2(C)C(=CC[C@H]3[C@@H]4CC[C@H](C(C)=O)[C@@]4(C)CC[C@@H]32)C1,max response,KB-3-1,2.35%
CN[C@@H]1CCc2[nH]c3ccc(C(N)=O)cc3c2C1,max response,KB-3-1,-3.81%
CC(=O)O[C@H]1CC(C)(C)CC2[C@]13CO[C@@]21CCC2[C@@]4(C)CC[C@H](O[C@@H]5OC[C@H](O[C@@H]6O[C@H](CO)[C@@H](O)[C@H](O)[C@H]6O[C@@H]6OC[C@@H](O)[C@H](O)[C@H]6O)[C@H](O)[C@H]5O[C@@H]5O[C@H](CO)[C@@H](O)[C@H](O)[C@H]5O)[C@@](C)(CO)C4CC[C@@]2(C)[C@]1(C)C[C@H]3O (stereo partly specified),max response,KB-3-1,4.15%
CC(C)c1cccc(C(C)C)c1NC(=O)Nc1ccc(Sc2ccc([N+](=O)[O-])cc2)cc1,Potency,KB-3-1,10.3 µM (active)
C[C@]12CC[C@@H]3c4ccc(OS(=O)(=O)O)cc4CC[C@H]3[C@@H]1CCC2=O,max response,KB-3-1,3.98%
O=C(O)c1cccc(/C=C2/C[C@@H]3[C@@H](/C=C/[C@@H](O)C4CCCCC4)[C@H](O)C[C@@H]3O2)c1,max response,KB-3-1,-0.588%
CS(=O)(=O)Nc1cc2occ(NC=O)c(=O)c2cc1Oc1ccccc1,max response,KB-3-1,1.81%
CCOC(=O)Cc1cccc(-c2cc(CCCCCCc3ccc(O[C@H]4O[C@H](COC(C)=O)[C@@H](OC(C)=O)[C@H](OC(C)=O)[C@@H]4OC(C)=O)c(-c4cccc(CC(=O)OCC)c4)c3)ccc2O[C@H]2O[C@H](COC(C)=O)[C@@H](OC(C)=O)[C@H](OC(C)=O)[C@@H]2OC(C)=O)c1,max response,KB-3-1,-10.9%
Cc1ccccc1CNc1ncnc2c1ncn2[C@@H]1O[C@H](CO)[C@@H](O)[C@H]1O,max response,KB-3-1,-19%
COc1ccc(C(=O)Nc2ccccc2CCC2CCCCN2C)cc1 (stereo unspecified),max response,KB-3-1,-11.1%
CCCCCCCC/C=C\CCCCCCCC(=O)OC[C@@H](O)[C@H]1OC[C@H](O)[C@H]1O,max response,KB-3-1,-11.7%
C=C[C@]1(C)C[C@@H](OC(=O)CO)[C@]2(C)[C@H](C)CC[C@]3(CCC(=O)[C@H]32)[C@@H](C)[C@@H]1O,max response,KB-3-1,-28.5%
CN1CC(O)c2cc(N=NC(N)=O)c(O)cc21 (stereo unspecified),max response,KB-3-1,-10.6%
CCC(C)(C)OC(=O)N[C@@H](Cc1c[nH]c2ccccc12)C(=O)N[C@@H](CCSC)C(=O)N[C@@H](CC(=O)O)C(=O)N[C@@H](Cc1ccccc1)C(N)=O,max response,KB-3-1,0.713%
